Bioassay records from PubChem BioAssay.
DT40 TDP1 no CPT: qHTS for Inhibitors of human tyrosyl-DNA phosphodiesterase 1 (TDP1): qHTS in cells in absence of CPT. AID 686978, 2013. DT40 Tdp1-/- hTDP1 cells, no CPT, ATP luminescence, 48 h. Potency, µM (doses to about 46.2 µM), without a hit: at the top dose activity change, negative = growth inhibition, usual class: inhibitors. 420,000 tested, 15% active; also: nearly all actives have a fitted effect of over 55% in size
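Growth of hTDP1-complemented DT40 Tdp1-knockout cells is measured by ATP luminescence after at least 48 hr compound exposure at 37 °C, with DMSO substituting for the 20 nM CPT used in the parallel screen.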
TDP1 block: TDP1 (human) enzyme inhibition; Q9NUW8; recombinant TDP1, AlphaScreen DNA substrate cleavage; Potency, µM (doses to about 130 µM), for the others: at the highest dose activity change, negative = inhibition, hits mostly inhibitors; 350,000 tested, 0.28% active; also: nearly all actives have a fitted effect of over 40% in size
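Signal: AlphaScreen proximity between streptavidin donor and anti-FITC acceptor beads on intact substrate. Reaction: Tdp1 1 nM, substrate 15 nM final, 5 min RT after 15 min compound preincubation.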
VP16 counter: inhibits Gal4-VP16 luciferase reporter, ROR gamma counter-screen | AID 2546 | 310,000 tested, 3.5% active | Potency, µM (doses to about 53.6 µM), for inactives: at the top dose activity, negative = inhibition, hits mostly inhibitors | Drosophila S2 Gal4-VP16 UAS-luciferase, luminescence, 20 h;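 also: Gal4-VP16 expression switched on by copper sulfate through the metallothionein promoter; nearly all actives have a fitted effect of over 50% in size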
DT40 TDP1 CPT: DT40-hTDP1 cell growth loss with CPT | Potency, µM (titrated, usually from 46.2 µM), without a hit: at the highest dose activity change, negative = growth inhibition, hits mostly inhibitors | chicken DT40 Tdp1-/-;hTDP1 cells + 20 nM CPT, ATP luminescence, 48 h | 420,000 tested, 12% active | AID 686979; also: nearly all actives have a fitted effect of over 55% in size
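Chicken DT40 Tdp1-/- cells complemented with human TDP1, 400 cells/well, exposed to compounds plus 20 nM camptothecin for at least 48 h at 37 C; viability read as ATP content by CellTiter-Glo luminescence.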
RORgamma inh: ROR gamma (mouse) transcription inhibition | P51450 | Drosophila S2 Gal4-RORgamma UAS-luciferase reporter, 20 h | Potency, µM (titrated, usually from 53.6 µM), for the others: at the highest dose activity change, negative = inhibition, hits mostly inhibitors | 310,000 tested, 5.4% active | AID 2551; also: nearly all actives have a fitted effect of over 60% in size
Target sequence (P51450 whole entry, looked up, the tested form may be a part): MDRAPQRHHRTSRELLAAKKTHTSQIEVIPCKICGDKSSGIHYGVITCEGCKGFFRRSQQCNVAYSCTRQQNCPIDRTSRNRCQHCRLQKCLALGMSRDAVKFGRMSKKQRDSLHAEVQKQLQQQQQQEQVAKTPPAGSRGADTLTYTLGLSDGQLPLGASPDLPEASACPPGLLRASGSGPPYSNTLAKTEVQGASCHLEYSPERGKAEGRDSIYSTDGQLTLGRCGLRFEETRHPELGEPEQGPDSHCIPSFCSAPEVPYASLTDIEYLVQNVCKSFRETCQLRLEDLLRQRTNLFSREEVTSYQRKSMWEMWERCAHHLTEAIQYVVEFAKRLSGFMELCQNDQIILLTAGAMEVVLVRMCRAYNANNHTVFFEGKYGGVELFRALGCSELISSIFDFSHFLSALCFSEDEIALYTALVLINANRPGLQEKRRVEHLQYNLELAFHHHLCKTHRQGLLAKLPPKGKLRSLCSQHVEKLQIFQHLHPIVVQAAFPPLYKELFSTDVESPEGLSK
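Drosophila Schneider cells stably carrying a metallothionein-driven Gal4 DBD–ROR gamma fusion and a UAS-Photinus luciferase reporter were exposed to compound for 1 hr, then induced with copper sulfate (700 uM final) for 20 hr at ambient temperature before luminescence reading.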
* marks the source's active call; other numbers are inactive results; ? = inconclusive; / = no result given; [ ] = another dose, or the depositor's remark. The list is not random: actives were taken first. Their share in the collection is about 19%. Calls follow the shape of the dose curve; as a rule, active = well fitted curve in the direction sought with a large enough effect; inconclusive = small, poorly fitted or top-dose-only effect, or another doubt; inactive = no such curve, though single readings can be large; an effect the other way counts as inactive or inconclusive. % is scaled to controls: 0 for no effect and ±100 for the full control effect; potency is read from the fitted curve at half-maximal effect.

SMILES	DT40 TDP1 no CPT	TDP1 block	VP16 counter	DT40 TDP1 CPT	RORgamma inh
COc1ccc(-c2sc3ccc(N4CCOCC4)cc3c2C#Cc2ccsc2)cc1	?	-4.7%	/	18.4µM*	/
C=C(C)Cn1c(-c2ccncc2)n[nH]c1=S	-18.3%	/	-14.9%	6.2%	12.6µM*
Cc1cc(O)c(C(C)C)cc1N=Nc1ccccc1C(=O)O	?	7.1%	-1.7%	-10.7%	1.5%
COC(=O)c1c(NC(=O)CN2C(=O)NC3(CCC(C)CC3)C2=O)sc2c1CCC2 (stereo not given)	16.4µM*	-6.9%	/	14.6µM*	/
Cc1cccc(C)c1NC(=O)c1c[nH]c2ccccc12	25.9µM*	/	?	18.4µM*	15.0%
O=S(=O)(N1CCCCCC1)N1CCN(S(=O)(=O)N2CCCCC2)CC1	-5.7%	3.6%	5.9%	-11.6%	23.8%
COc1ccc2cc(C(=O)C3CCCN(Cc4ccccn4)C3)ccc2c1 (stereo not given)	18.4µM*	0.0%	?	?	3.16µM*
CCOc1ccc(Cl)cc1-c1cc(C(=O)Nc2ccc(C(C)C)cc2)[nH]n1	16.4µM*	/	/	?	/
Cn1c(SCC(=O)NC2CCCCC2)nc2c(c1=O)SCC2	?	/	/	-29.5%	/
O=C(c1ccccc1Oc1ccc(C(F)(F)F)cc1[N+](=O)[O-])N1CCOCC1	16.2%	0.0%	5.8%	-4.6%	16.3%
CNC(=O)N(C1=NCC(C)(C)S1)c1ccc(F)c(Cl)c1	18.4µM*	1.0%	8.0%	?	2.7%
CCN(CC)C(=O)[C@H]1C[C@H](CC(=O)NCCCn2ccnc2)C(=O)N2CCc3c([nH]c4ccc(Cl)cc34)[C@]12C	?	0.6%[56.1 µM]	/	?	/
N#CCCn1cc(/C=N/NC(N)=S)c(-c2ccccc2)n1	?	0.0%	7.08µM*	?	6.31µM*
COc1cc(OC)cc(-c2c(-c3cccs3)c3cc(-c4ccc(OC)c(OC)c4)ccc3n2C)c1	?	2.3%	/	9.2µM*	/
Cc1nnc(-c2ccc(Oc3ccc(Br)cc3)c([N+](=O)[O-])c2)o1	13µM*	2.8%	0.1%	?	?
Cc1cccc(Cn2c(CNS(=O)(=O)c3ccc4c(c3)CCCC4)nc3cccnc32)c1	16.4µM*	-1.1%	/	?	/
Cn1c(-c2cccc(F)c2)nc2c1c(=O)[nH]c(=O)n2Cc1ccccc1	-25.5%	1.8%	-7.7%	-5.0%	0.0%
CCOC(=O)c1ccc(NC(=O)CC2C(=O)OCCN2CC)cc1 (stereo not given)	20.6µM*	-3.2%	?	20.6µM*	?
COc1ccc(C2=NN(c3nc(-c4ccccc4)c(CC(=O)O)s3)C(c3ccco3)C2)cc1 (stereo not given)	-4.7%	4.3%	?	-25.2%	4.9%
CCc1cc(-c2n[nH]c(C)c2-c2nc3ccccc3n2C)c(O)cc1O	18.4µM*	5.1%	2.3%	?	-3.4%
COc1ccccc1OCC(=O)NNC(=O)C(=O)N1CCCC1	6.3%	1.9%	14.2%	24.7%	?
Cn1c(=O)c2c(nc(NCc3cccnc3)n2Cc2cccc(C(F)(F)F)c2)n(C)c1=O	7.31µM*	4.7%	?	18.4µM*	?
COc1ccc(CCN(C)C(=O)c2cc(S(=O)(=O)NCc3ccccc3)ccc2C)cc1OC	?	-0.4%	/	?	/
CC(=O)c1ccc(NC(=O)c2cn(-c3ccccc3)nc2-c2ccc(Br)cc2)cc1	?	-5.7%[12.3 µM]	/	?	/
Cn1nnc2c(sc3nc(N4CCOCC4)c4c(c32)CCCC4)c1=O	?	2.3%	-4.4%	?	28.9%
SMILES	DT40 TDP1 no CPT	TDP1 block	VP16 counter	DT40 TDP1 CPT	RORgamma inh
COc1ccc(Nc2cc(C(=O)NCCCN3CCN(C)CC3)c3ccccc3n2)c(OC)c1	23.1µM*	3.9%	-3.3%	?	-1.2%
N#CCCn1cc(/C=N/O)c(-c2ccc(-c3ccccc3)cc2)n1	?	5.1%	3.9%	23.1µM*	8.9%
Cc1ccc(C(=O)Nc2cccc(-c3nc(CNC(=O)C4CCCCC4)c(C)o3)c2)s1	-14.3%	/	/	1.0%	/
NC(=O)CSc1nnc(COc2cccc3ccccc23)o1	1.7%	/	-3.2%	-5.7%	0.4%
COCCN(C(=O)CSCC(=O)Nc1ccc(C)cc1)c1c(N)n(CC(C)C)c(=O)[nH]c1=O	2.9%	0.7%	/	-2.2%	/
Cc1ccc(C)c([N+](=O)[O-])c1	/	7.0%	2.3%	/	7.2%
Cc1ccc(NC(=O)Cn2cnc3ccccc32)cc1C	?	2.5%	?	?	?
Cc1ccc(-n2c(-c3ccccc3)n[nH]c2=S)cc1	-13.5%	1.1%	5.62µM*	-0.9%	3.16µM*
NC1=NN=C(c2ccc3c(c2)OCCO3)CS1	-23.0%	8.6%	10µM*	4.0%	10µM*
Cc1ccc(C)c(OCCC(=O)OCC(=O)NCc2ccccc2)c1	?	-0.5%	/	-1.6%	/
CCNC(=S)NNC(=O)c1ccccn1	?	-3.8%	?	20.6µM*	8.91µM*
Cc1ccnc(SCc2cn3c(C)cccc3n2)n1	-12.0%	2.7%	27.5%	22.6%	?
CCOc1ccc(NC(=O)c2cnn(-c3ccc(C)c(Cl)c3)c2C2CCNCC2)cc1	?	-1.1%	/	23.1µM*	/
Cc1ccc(-c2nc3cccnc3s2)cc1NS(C)(=O)=O	20.6µM*	/	22.5%	?	39.3%
COc1ccccc1CNC(=O)CCCCn1c(=O)c2ccccc2n(Cc2ccccc2C)c1=O	2.91µM*	-0.9%	/	5.8µM*	/
N/C(=N\OC(=O)/C=C/c1ccccc1)c1ccccn1	-24.2%	8.1%	-15.4%[10 µM]	-0.1%	-35.8%
CC(=O)Oc1ccc(N(C(C)=O)S(=O)(=O)c2ccc(Cl)cc2)c2ccccc12	?	/	?	29.1µM*	?
COc1cc(CN(C)CC2CCCN(CCc3ccccc3F)C2)cc(Cl)c1OC (stereo not given)	25.9µM*	-14.5%	-8.0%	?	-21.4%
CCS(=O)(=O)C1C(=O)N(C)C(S(=O)(=O)CC)C(=O)N1C (stereo not given)	11.8%	/	/	-6.6%	/
Fc1ccc(CN2CCCN(Cc3nc(-c4ccc5c(c4)OCO5)no3)CC2)cc1	?	2.6%	-3.8%	?	13.9%
c1ccc2c(c1)nc(NCC1CCCO1)c1nnnn12 (stereo not given)	?	7.8%	-5.7%	-20.4%	?
